An excerpt weighted towards active compounds, which were near 4.7% of everything screened.
D1 antagonist – blocks dopamine activation of the human D1 receptor; P21728; HEK293 TREx D1 cells, calcium flux, dopamine EC80; stronger effect = lower value; activity change, negative = inhibition, % at 10 µM; hit rate 3.2% among 360,000; in the data active means activity change below about -30%; further: on the % scale 0 is the no-effect control and ±100 the full control effect
Target sequence (P21728 whole entry, looked up): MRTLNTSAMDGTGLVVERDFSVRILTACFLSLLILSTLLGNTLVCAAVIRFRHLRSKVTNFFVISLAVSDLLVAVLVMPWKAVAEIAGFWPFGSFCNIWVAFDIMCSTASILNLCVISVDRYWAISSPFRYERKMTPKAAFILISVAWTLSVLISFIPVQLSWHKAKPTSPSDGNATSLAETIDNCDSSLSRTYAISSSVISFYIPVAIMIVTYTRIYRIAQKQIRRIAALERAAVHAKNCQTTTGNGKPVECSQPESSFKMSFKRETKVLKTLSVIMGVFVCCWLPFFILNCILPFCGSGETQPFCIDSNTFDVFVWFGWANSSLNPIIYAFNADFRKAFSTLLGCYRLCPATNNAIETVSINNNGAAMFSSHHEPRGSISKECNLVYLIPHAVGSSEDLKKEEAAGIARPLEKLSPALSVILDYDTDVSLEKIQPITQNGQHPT
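Cells carrying a force-coupled, tetracycline-inducible human D1 receptor report calcium flux. Each well gets a 10 s baseline, compound with 180 s monitoring, then an EC80 dopamine stimulus with a second 180 s kinetic read.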
TRHR ag – TRH receptor (human) agonism | P34981 | hit rate 0.18% among 360,000 | activation, % at 2 µM | TRHR cells, calcium flux fluo-8, FDSS agonist mode | AID 493084; further: 0% is about no effect
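Fluo-8-loaded TRHR cells; 10 s baseline, compound added, kinetic Ca2+ fluorescence read 1/s, agonist mode.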
D1 agonist – human D1 receptor agonism; HEK293 T-REx D1 cells, calcium flux, agonist mode; activation, % at 2 µM; hit rate 1% among 360,000; AID 504660; further: 0% is about no effect
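Inducible HEK293 T-REx D1 cells, force-coupled to calcium signalling, were plated at 4000 cells/well with tetracycline and held overnight at 30 C. After no-wash calcium dye loading, compound-evoked calcium rise over 180 s flagged agonists.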
TRHR PAM – TRH receptor (human) allosteric enhancement; P34981; TRHR cells, fluo-8 calcium fluorescence, EC20 TRH enhancement; enhancement, % at 2 µM; hit rate 0.66% among 360,000; AID 493056; in the data active means enhancement above about 30%; further: 0% is about no effect
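Enhancer read-out: after compound pinning and an initial kinetic agonist-mode read, an EC20 of TRH (10 nM final) was injected and fluo-8 calcium signal (Ex 480/Em 530) followed at 1 s/cycle for 100 cycles in TRHR-expressing cells.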
D1 PAM – potentiators of human D1 dopamine receptor; hit rate 0.036% among 360,000; HEK293 TREx D1 cells, calcium flux, dopamine EC20 potentiation; potentiation, % at 10 µM; in the data active means potentiation above about 30%; further: 0% is about no effect
Starred values were filed as active, the others as inactive; . = no result given. Unless noted, no stated cut-off is given here; in the data, active means activation above about 30%; inactive means the rest.

SMILES	D1 antagonist	TRHR ag	D1 agonist	TRHR PAM	D1 PAM
C=CCn1c(SCc2c(F)c(F)c(F)c(F)c2F)nc(O)cc1=O	-14	0	33*	-6	7
CCc1ccc2[nH]c(=O)c(C(c3nnnn3Cc3ccccc3)N3CCOCC3)cc2c1 (centres undefined)	1	0	0	3	-4
COc1cccc(CNCc2cc(OC)cc(OC)c2)c1	-12	0	10	4	-8
CCOC(=O)c1c(C)[nH]c(C2=NNC(=Nc3ccc(OCC)cc3)SC2)c1C	-72*	-1	-2	4	-16
O=C(NCc1cccnc1)c1nn(-c2ccccc2F)nc1CO	4	1	0	6	3
CN(C)c1nc(N(C)C)n(C(=O)c2ccc(F)cc2)n1	-33*	0	4	-4	-4
O=C(NCc1ccc(F)cc1)C1CCN(S(=O)(=O)c2ccc(Br)s2)CC1	-30*	0	0	-5	-6
C/C(CC(=O)Nc1ccc2c(c1)OCCO2)=N\NC(=O)COc1ccccc1	-4	0	1	37*	1
COc1ccc(-c2nnn3c2nc(NCCc2ccc(OC)c(OC)c2)c2ccccc23)cc1	-6	0	1	-1	-1
CCC(=O)N1CCN(c2ccc(NC(=O)c3ccc([N+](=O)[O-])o3)cc2)CC1	4	0	1	5	-4
Cc1c(NC(=O)/C(C#N)=C/c2ccc(-c3cc(Cl)ccc3Cl)o2)c(=O)n(-c2ccccc2)n1C	-17	0	3	34*	-9
COc1ccccc1-c1cc(C(=O)NC(C)c2ccccc2)no1 (centres undefined)	-42*	1	10	-7	-15
Cc1cc(C)cc(Nc2cc(C)nc3nc(-c4ccco4)nn23)c1	-39*	0	3	0	0
CCOc1ccc(Oc2nc(NCC(C)C)nc(N3CCOCC3)n2)nn1	1	0	-1	8	-8
COC(=O)c1c(N(S(C)(=O)=O)S(C)(=O)=O)sc2c1CCN(c1ncc(C(F)(F)F)cc1Cl)C2	-2	-1	6	1	-3
COc1ccc(C(=O)NC(=S)Nc2cc3oc4ccccc4c3cc2OC)cc1	-78*	1	3	-1	-7
Cc1ccc(-n2nc(C(=O)NC(C)C)c(=O)n(C)c2=O)cc1	-5	0	-1	2	-1
O=C(c1cccn1-c1nnc(N2CCCC2)s1)N1CCN(c2ccccc2)CC1	-1	0	1	3	-4
COCCCNc1nc2c(c(=O)[nH]c(=O)n2C)n1CC(O)COc1ccc(Cl)cc1 (centres undefined)	1	-2	-1	4	3
Cc1ccc(-c2c(C)c(-c3ccc(F)cc3)nc(N)c2C#N)o1	-31*	0	8	-5	-8
O=C1Nc2ccccc2/C1=C/c1ccc([N+](=O)[O-])cc1	-8	0	-1	-2	-1
O=C(NC1CCCC1)C1CCN(C(=O)c2ccc(-c3ccccc3)cc2)CC1	-38*	-1	5	-5	-2
Cc1ccc(S(=O)(=O)NCCC(=O)N2CCN(c3cccc(Cl)c3)CC2)cc1C	-30*	0	6	1	3
COc1ccc(C2c3c(n(C)c4ccccc34)C(=O)N2CC(=O)Nc2ccc(Cl)cc2)cc1 (centres undefined)	-1	1	2	4	-2
NC(=O)NC(=O)CN1C(=O)NC2(CCOc3ccccc32)C1=O (centres undefined)	7	0	6	-4	-8
SMILES	D1 antagonist	TRHR ag	D1 agonist	TRHR PAM	D1 PAM
C/C(=N\NC(N)=O)c1ccc(-n2ccnc2)cc1	-44*	0	3	-2	-1
COc1cccc(CCNC(=O)C2CCC(=O)N(Cc3cccc(OC)c3)C2)c1 (centres undefined)	-52*	0	2	-3	12
CCOc1cc(S(=O)(=O)NCc2cccs2)ccc1Cl	-37*	0	2	-1	-3
Cc1ccc(NC(=O)C(NC2CCCc3ccccc32)c2ccccc2)cc1Cl (centres undefined)	-23	0	9	32*	7
O=C(COc1ccccc1)Nc1cccc(-c2ccc(N3CCOCC3)nn2)c1	-73*	0	1	4	2
Cc1ccc(-n2nc(C(=O)N3CCC(C)CC3)c(=O)n(C)c2=O)cc1	-4	0	2	2	-2
COc1ccc(CN(C)c2ccc(-c3nc(-c4ccc(OC)c(OC)c4)no3)cc2[N+](=O)[O-])cc1	-13	0	12	-1	-2
CSc1sc2ccccc2[n+]1CCCS(=O)(=O)[O-]	-4	0	1	8	-1
Cc1ccc(SCC(=O)Nc2cc([N+](=O)[O-])ccc2O)cc1	-26	3	30*	-5	-10
COc1ccc(CNC(=O)c2cc3sccc3n2C)cc1	-52*	0	0	5	-1
C=CCN(CC=C)C(=O)c1ccc(OC2CCN(C(C)=O)CC2)c(OC)c1	-42*	0	4	3	3
N#Cc1ccccc1Cn1c(=O)n(Cc2ccc(C(=O)NC3CCN(Cc4ccccc4)CC3)cc2)c(=O)c2ccccc21	-2	0	-1	11	0
FC(F)C(F)(F)c1cc(-c2ccc(Cl)cc2)n[nH]1	-46*	-1	86*	5	1
Cc1ccc(S(=O)(=O)N(CC(=O)Nc2cccc(N(C)S(C)(=O)=O)c2)c2ccc(Cl)c(Cl)c2)cc1	-32*	2	4	3	-12
CCc1ccccc1NC(=O)CN(Cc1ccccc1)S(=O)(=O)c1ccc2nc(C)sc2c1	12	0	1	3	-5
O=C(Nc1cc(F)ccc1F)C1CCN(c2nc3ccccc3n3cccc23)CC1	13	0	11	2	0
COc1ccc(NC(=O)c2ccc(CN3CCc4ccccc4C3)cc2)c(OC)c1	-35*	-1	1	-1	-20
COc1ccc(N2C(=O)C3CCCN3C2c2ccc(Cl)cc2)cc1 (centres undefined)	0	0	1	8	-4
O=C(O)c1ccccc1-c1ccc(/C=C/c2cc(C(F)(F)F)[nH]c(=O)n2)o1	-15	33*	146*	-4	0
Cc1nc(-n2nc(C)c(CCC(C)C)c2C)sc1C(=O)Nc1ccc(Br)cc1	-1	0	1	2	1
CC(C)OCCCNC(=O)Cc1ccc(NC(=O)N2CCCCc3ccccc32)cc1	6	0	2	36*	-4
O=C(CN1CCN(Cc2ccccc2F)C1=O)NCCc1ccc(Cl)cc1	-9	0	2	-2	.
C=CCc1ccccc1OCCSc1nc(-c2ccccc2F)nc2cc(=O)[nH]n12	-9	0	4	-16	-8
O=C(CC1C(=O)NCCN1CCCc1ccccc1)NCCc1ccccc1F (centres undefined)	-29	-1	34*	-6	2
CN(C)c1ccc(C2C=C(c3ccc(Cl)cc3OC(F)F)Nc3ncnn32)cc1 (centres undefined)	5	17	41*	-2	-7
Cc1cc(=O)[nH]c2c(C)cc(S(=O)(=O)NCc3ccccc3)cc12	-39*	1	3	-6	-3

Bioassay records from PubChem.
